This passage reports growth inhibition and inhibition results from PubChem BioAssay.

Broadly, the inhibition is the relative decrease from the control value, in per cent.

SMILES strings stand for the structures. Activity calls are given as the source filed them.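 How the source made its calls, unless noted: active means inhibition above 50%; inactive means the rest.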

One assay in a line: antimalarial activity against Dd2 strain (AID 2302;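 active means growth inhibition above 50% at the single 2 µM test dose, taken to imply half-maximal potency below 2 µM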;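 further: 0% = DMSO untreated growth and 100% = chloroquine plus artemisinin killed control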). The conditions noted are these: P. falciparum Dd2 in RBCs, LDH growth readout, 72 h; at 2 µM; hits give high values.
`COc1ccc(-c2nc(NC(=O)Cc3ccc4c(c3)OCCO4)sc2C)cc1`: the growth inhibition was 99% (active).

For the compound `Nc1ccc(-c2cc(Cl)cc(Cl)c2)cc1-c1cc2ccccc2[nH]1`, the growth inhibition is 97% (active).

`CC(CNc1ccnc(Nc2ccc3[nH]c(=O)[nH]c3c2)n1)c1ccccc1` (stereo unspecified): the growth inhibition is 2% (inactive).

For `CCCCCCCN1CC[C@@H](CCCc2ccnc3ccc(OC)cc23)[C@@H](CNC)C1`, the growth inhibition is 95% (active).

On to `NC1(C(=O)O)Cc2ccc(Cl)cc2C1` (stereo unspecified), for which the growth inhibition was 1% (inactive).

For the compound `COc1ccc(CN(C)Cc2ccc(NC(=O)c3cccc4c(=O)c5cccc(C)c5[nH]c34)cc2)cc1OC`, the growth inhibition is 22% (inactive).

Take `Cc1ccc(-c2nc3ccc(C(=O)NC4CCN(Cc5ccccc5)CC4)cc3[nH]2)cc1`: the growth inhibition is 53% (active).

Turning to `Cc1ccc(O)cc1Nc1ccnc2cc(-c3ccncc3)ccc12`, the growth inhibition is 84% (active).

As for `O=S(=O)(Nc1cccc(CCN2CCC(N3CCCCC3)CC2)c1)c1cccc2cccnc12`, the growth inhibition was 17% (inactive).

In the case of `O=C(NC(=O)c1ccccc1)NC1CCN(c2ccnc3cc(Cl)ccc23)C1` (stereo unspecified), the growth inhibition is 99% (active).

Consider `Cc1c(Cl)cccc1S(=O)(=O)N1CCCCC(c2ccc(C(F)(F)F)cc2)=N1`, for which the growth inhibition is 91% (active).

With `CC1CCCN(C(=O)C(C)Nc2cc(Cl)ccc2N2CCOCC2)C1` (stereo unspecified), the growth inhibition is 96% (active).

Turning to `Cc1cc(N(C)C)nc(Nc2ccc(NC(=O)c3ccccc3Cl)cc2)n1`, the growth inhibition was 31% (inactive).

Regarding `COc1cc(-c2nc(-c3ccccc3)c(-c3ccccc3)[nH]2)cc(OC)c1O`, the growth inhibition was 90% (active).

Turning to `CCC(C)NC(=O)Nc1ccc(-c2cccc(-c3nc4c(C)cccc4[nH]3)c2)cc1` (stereo unspecified), the growth inhibition was 83% (active).

Turning to `N#Cc1cccc(CN2CCCN(Cc3cccc(C(=O)Nc4ccc(Cl)cc4)c3)CC2)c1`, the growth inhibition was 9% (inactive).

For the compound `CC(CCNc1c2ccccc2nc2ccccc12)N1CCN(C)CC1` (stereo unspecified), the growth inhibition was -2% (inactive).

Take `CCN(CC)c1nc(N)c2c(N)nc3c(c2c1C#N)C(=O)CN3Cc1ccccc1`: the growth inhibition is 96% (active).

For the compound `Cc1ccc(-c2cc(C(=O)Nc3ccc(S(=O)(=O)N4CCOCC4)cc3)[nH]n2)c(O)c1C`, the growth inhibition was 45% (inactive).

In the case of `COc1ccc(Br)cc1/C=C/C(=O)Nc1ccc(C2CCN(C)CC2)cc1`, the growth inhibition is 61% (active).

Regarding `CC(C)Cn1c(N)cc(=O)n(C)c1=O`, the growth inhibition was 0% (inactive).

As for `CC1(C)N=C(N)N=C(N)N1OCCCO`, the growth inhibition was -1% (inactive).

For `O=C(/C=C/c1ccc(Cl)c(Cl)c1)NCCCCCN1CCCN(C(=O)Nc2ccc(C(F)(F)F)cc2)CC1`, the growth inhibition is 7% (inactive).

For `CCOC(=O)C(NC(=O)Cc1ccccc1)C(C)C` (stereo unspecified), the growth inhibition was 98% (active).

Turning to `COc1cc(Nc2ncnc3cc(OC)c(OC)cc23)cc([N+](=O)[O-])c1`, the growth inhibition was 6% (inactive).

With `COc1cc2c(cc1OC)CN(c1cc(N)c3cc(OC)c(OC)cc3n1)CC2`, the growth inhibition is 99% (active).

Another assay is described as follows: human hepatoma cell viability loss – ATP luminescence, cytotoxicity control for P. falciparum antimalarial project, primary screen (AID 2303).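 Further: 0% = DMSO wells and 100% = digitonin-killed cells.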 The note with it: HepG2 viability, 24-48 h, at 10 µM, hits give high values.
Regarding `FC(F)(F)c1ccc2nc(-c3cccc(-c4ccc(CNCc5cnn(-c6ccccc6)n5)cc4)c3)[nH]c2c1`, the inhibition is 14% (inactive).

Turning to `N=C(N)c1cc(Cl)cc(NC(=O)Nc2cc(Cl)cc(C(=N)N)c2)c1`, the inhibition is 4% (inactive).

For `COc1cccc(C=CC(=O)N(CCN)Cc2ccccc2)c1`, the inhibition was -14% (inactive).

As for `Cn1nc(C(F)(F)F)c(-c2ccc(Br)cc2)c1NC(=O)Cc1ccccc1F`, the inhibition is 6% (inactive).

As to `CN(C)CCCN1C(=O)c2[nH]nc(-c3ccc(Cl)cc3O)c2C1c1ccc(Cl)cc1` (stereo unspecified), the inhibition was 57% (active).

In the case of `COc1ccc2nc(-c3cc(-c4ccc(NC(=O)C(C)C)cc4)cnc3N)[nH]c2c1`, the inhibition is 43% (inactive).

Turning to `COc1cc(NC(=O)c2nn(CCCN3CCC(N4CCCC4)CC3)cc2-c2ccc(Cl)c(Cl)c2)cc(OC)c1OC`, the inhibition was 76% (active).

For `O=C(Nc1ccccc1)Nc1cccc(-c2cc(CNCCc3ccccc3)sc2-c2ccncc2)c1`, the inhibition is 14% (inactive).

As for `O=C(Nc1cccc(C(F)(F)F)c1)NC1CCN(c2ccnc3cc(Cl)ccc23)C1` (stereo unspecified), the inhibition was 18% (inactive).

Take `Cc1onc(-c2c(Cl)cccc2Cl)c1C(=O)NC1=NC(C)(C)ON1c1ccccc1`: the inhibition was 6% (inactive).

As for `CCOc1ccccc1C(=O)Nc1cccc(-c2nc3ncccn3c2C)c1`, the inhibition was 0% (inactive).

Take `CCOc1cc(C)c(C2CCN(CCCCNC(=O)c3ccc(NC(=O)c4ccc(Cl)cc4)cc3)CC2)cc1C`: the inhibition is 10% (inactive).

In the case of `CC(C)Cn1cc(C2CCN(CCN3CCC(CNC(=O)c4ccc(NC(=O)c5cc(Cl)cc(Cl)c5)cc4)CC3)CC2)c2ccccc21`, the inhibition is 53% (active).

With `Fc1ccc2nc(-c3ccc(-c4ccc(CN5CCN(CCN6CCOCC6)CC5)cc4)s3)[nH]c2c1`, the inhibition was 39% (inactive).

`COc1ccc(-c2nc(NC(=O)Cc3ccc4c(c3)OCCO4)sc2C)cc1`: the inhibition was 0% (inactive).

As to `Nc1ccc(-c2cc(Cl)cc(Cl)c2)cc1-c1cc2ccccc2[nH]1`, the inhibition was -9% (inactive).

As to `CC(CNc1ccnc(Nc2ccc3[nH]c(=O)[nH]c3c2)n1)c1ccccc1` (stereo unspecified), the inhibition was 50% (active).

Consider `CCCCCCCN1CC[C@@H](CCCc2ccnc3ccc(OC)cc23)[C@@H](CNC)C1`, for which the inhibition was 25% (inactive).

On to `NC1(C(=O)O)Cc2ccc(Cl)cc2C1` (stereo unspecified), for which the inhibition was 0% (inactive).

For `COc1ccc(CN(C)Cc2ccc(NC(=O)c3cccc4c(=O)c5cccc(C)c5[nH]c34)cc2)cc1OC`, the inhibition was 7% (inactive).

With `Cc1ccc(-c2nc3ccc(C(=O)NC4CCN(Cc5ccccc5)CC4)cc3[nH]2)cc1`, the inhibition was 20% (inactive).

As for `Cc1ccc(O)cc1Nc1ccnc2cc(-c3ccncc3)ccc12`, the inhibition is 16% (inactive).

In the case of `O=S(=O)(Nc1cccc(CCN2CCC(N3CCCCC3)CC2)c1)c1cccc2cccnc12`, the inhibition was 0% (inactive).

For the compound `O=C(NC(=O)c1ccccc1)NC1CCN(c2ccnc3cc(Cl)ccc23)C1` (stereo unspecified), the inhibition is 32% (inactive).

Regarding `Cc1c(Cl)cccc1S(=O)(=O)N1CCCCC(c2ccc(C(F)(F)F)cc2)=N1`, the inhibition was 15% (inactive).

Consider `CC1CCCN(C(=O)C(C)Nc2cc(Cl)ccc2N2CCOCC2)C1` (stereo unspecified), for which the inhibition is -1% (inactive).

Consider `Cc1cc(N(C)C)nc(Nc2ccc(NC(=O)c3ccccc3Cl)cc2)n1`, for which the inhibition is 3% (inactive).

As for `COc1cc(-c2nc(-c3ccccc3)c(-c3ccccc3)[nH]2)cc(OC)c1O`, the inhibition was 5% (inactive).

Consider `CCC(C)NC(=O)Nc1ccc(-c2cccc(-c3nc4c(C)cccc4[nH]3)c2)cc1` (stereo unspecified), for which the inhibition is 55% (active).

`N#Cc1cccc(CN2CCCN(Cc3cccc(C(=O)Nc4ccc(Cl)cc4)c3)CC2)c1`: the inhibition is 46% (inactive).

On to `CC(CCNc1c2ccccc2nc2ccccc12)N1CCN(C)CC1` (stereo unspecified), for which the inhibition was 25% (inactive).

As to `CCN(CC)c1nc(N)c2c(N)nc3c(c2c1C#N)C(=O)CN3Cc1ccccc1`, the inhibition was 26% (inactive).

Take `Cc1ccc(-c2cc(C(=O)Nc3ccc(S(=O)(=O)N4CCOCC4)cc3)[nH]n2)c(O)c1C`: the inhibition was 18% (inactive).

On to `COc1ccc(Br)cc1/C=C/C(=O)Nc1ccc(C2CCN(C)CC2)cc1`, for which the inhibition was 11% (inactive).

On to `CC(C)Cn1c(N)cc(=O)n(C)c1=O`, for which the inhibition was 3% (inactive).

As for `CC1(C)N=C(N)N=C(N)N1OCCCO`, the inhibition was 27% (inactive).

For `O=C(/C=C/c1ccc(Cl)c(Cl)c1)NCCCCCN1CCCN(C(=O)Nc2ccc(C(F)(F)F)cc2)CC1`, the inhibition was 31% (inactive).

In the case of `CCOC(=O)C(NC(=O)Cc1ccccc1)C(C)C` (stereo unspecified), the inhibition was 39% (inactive).

As for `COc1cc(Nc2ncnc3cc(OC)c(OC)cc23)cc([N+](=O)[O-])c1`, the inhibition was 8% (inactive).

With `COc1cc2c(cc1OC)CN(c1cc(N)c3cc(OC)c(OC)cc3n1)CC2`, the inhibition is 23% (inactive).
